# Screening data deposited in PubChem BioAssay by National Center for Advancing Translational Sciences (NCATS).
# FMDV antiviral: foot and mouth disease virus antiviral activity | FMDV antiviral cell-based qHTS | Potency, µM (doses to about 57.9 µM), without a hit: at the highest dose activity change, negative = inhibition, actives largely listed as inhibitors | 1.2% of 410,000 active | AID 1159524; calls by dose curve; tested in HEK293T cells; further: read-out not given here; potency means the concentration at half of the fitted maximal effect; nearly all actives have a fitted effect of over 45% in size
# Sm TGR block: inhibitors of Schistosoma mansoni thioredoxin glutathione reductase. 3% of 360,000 active. Q962Y6. purified TGR, DTNB reduction, TNB absorbance 405 nm. Potency, µM (titrated, usually from 114 µM), without a hit: at the top dose activity change, negative = inhibition, most hits filed as inhibitors; further: potency means the concentration at half of the fitted maximal effect; nearly all actives have a fitted effect of over 60% in size
#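 TGR 20 nM + NADPH 100 uM (dispensed conc.), cpd preinc 15 min RT; start with NADPH (500 uM addition) then DTNB (15 mM addition). Kinetic TNB absorbance, 405 nm filter. Four-parameter Hill fit across titration.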
# RE007 growth inh: less growth of the S. pombe RE007 Vpr strain; S. pombe RE007 Vpr strain, BacTiter-Glo ATP luminescence, 24 h; Potency, µM (highest dose often 92.2 µM), inactives show top-dose activity change, negative = less growth, usual class: inhibitors; 0.21% of 360,000 active; AID 651644; active means well fitted falling curve with a large enough effect; inconclusive means small, poorly fitted or top-dose-only effect; inactive means no such curve, though single readings can be large or run the other way; further: potency means the concentration at half of the fitted maximal effect; nearly all actives have a fitted effect of over 50% in size
#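 Fission yeast RE007 carrying one integrated HIV-1 vpr copy, seeded at OD 0.01 in PMG+AL medium with 23 nL pinned compound. Grown 24 h at 30 degrees; viability read by BacTiter-Glo luminescence after 5 min.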
# HCMV antiviral: human cytomegalovirus inhibition; HFF cells, HCMV-luciferase reporter, 72 h; stronger effect = lower value; activity change, negative = inhibition, % at 57.5 µM; 4.5% of 410,000 active; AID 1259415; in the data active means activity change below about -60%; inconclusive means no clear call, values can overlap the other calls; inactive means above about -39%
#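 Compounds were evaluated in HFFs infected with an HCMV luciferase reporter virus (MOI 1 PFU/cell). Luciferase in lysates collected 72 h post infection served as the replication measure.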
# Tb PYK inh: blocks Trypanosoma brucei pyruvate kinase | Q57TT1 | TbPYK enzyme, Kinase-Glo Plus ATP luminescence, 45 min | Potency, µM (titrated, usually from 76.8 µM), without a hit: at the highest dose activity, negative = inhibition, most hits filed as inhibitors | 0.12% of 410,000 active | AID 624173; further: potency means the concentration at half of the fitted maximal effect; nearly all actives have a fitted effect of over 50% in size
#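 Quantitative HTS: titrated library compounds versus trypanosomal pyruvate kinase in TEA buffer (pH 7.2) containing KCl, MgCl2, BSA and Tween-20. Reactions were initiated with ADP, 130 uM final. Kinase-Glo Plus luminescence was read after 45 min at RT.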
# Giardia FBPA inh: inhibitors of Giardia lamblia fructose-1,6-bisphosphate aldolase. A8B2U2. purified Giardia FBPA. Potency, µM (series often up to 59.6 µM), without a hit: top-dose activity, negative = inhibition, usual class: inhibitors. 0.71% of 290,000 active; further: potency means the concentration at half of the fitted maximal effect; nearly all actives have a fitted effect of over 55% in size
# Target sequence (A8B2U2 whole entry, looked up): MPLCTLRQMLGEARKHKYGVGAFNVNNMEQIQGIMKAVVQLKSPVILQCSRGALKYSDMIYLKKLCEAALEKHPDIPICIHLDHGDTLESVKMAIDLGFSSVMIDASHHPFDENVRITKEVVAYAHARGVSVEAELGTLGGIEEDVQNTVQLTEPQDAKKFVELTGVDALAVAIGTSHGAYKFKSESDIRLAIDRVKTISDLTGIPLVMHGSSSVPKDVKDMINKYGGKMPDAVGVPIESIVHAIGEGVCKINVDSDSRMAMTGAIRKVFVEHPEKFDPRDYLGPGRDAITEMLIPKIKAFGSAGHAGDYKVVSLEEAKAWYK
#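 Giardia FBPA (40 nM reagent) was preincubated 10 min at RT with compound (up to 57.5 uM final), then substrate plus GAPDH/TPI/NAD/arsenate coupling system with diaphorase/resazurin was added; resorufin fluorescence (525/598 nm) was read after 20 min.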
# Numbers without * were called inactive; ? = inconclusive; · = no result given; + = active, no number; [ ] = dose if it differs, or a comment. The list is not random: actives were taken first. Their share in the collection is about 7.7%. Unless noted, the call rests on the fitted dose curve; in most records, active means well fitted curve in the direction sought with a large enough effect; inconclusive means small, poorly fitted or top-dose-only effect, or another doubt; inactive means no such curve, though single readings can be large; an effect the other way counts as inactive or inconclusive. On the % scale 0 is the no-effect control and ±100 the full control effect.
SMILES,FMDV antiviral,Sm TGR block,RE007 growth inh,HCMV antiviral,Tb PYK inh,Giardia FBPA inh
COCCN(C)C(=O)c1cnn(-c2nccc(-c3cc(C)sc3C)n2)c1C,44%,·,·,·,·,·
C[C@H](NC(=O)[C@@H]1Cc2ccccc2CN1C(=O)OC(C)(C)C)C(=O)NC1CCCCC1,9%,2%,-7%,+,4%,-5%
C1CCN(CCCNC2C3CC4CC(C3)CC2C4)C1 (centres undefined),-1%,-5%,-17%,-84*,-8%,-4%
O=c1c2ccccc2[nH]c(=S)n1CCCN1CCN(c2ccccc2)CC1,-30%,0%,-8%,-67*,-7%,-3%
O=C(c1ccco1)N1CCN(C(=O)c2cc3ccccc3oc2=O)CC1,-21%,-22%,2%,18,-3%,·
CN(Cc1ccccc1)C(=O)c1ccc([N+](=O)[O-])o1,-4%,40µM*,-15%,-38,5%,-4%
CC1CCCN(CCOCCOc2ccc(Cl)cc2Br)C1 (centres undefined),-57%,4%,1%,-30,22%,-25%
C[n+]1ccc(/C=C/c2c[nH]c3ccc(F)cc23)cc1,?,-19%,?,-97*,-18%,?
CCCCOCC1CN(CCCC)S(=O)(=O)c2c(cccc2Sc2ccc(OC)c(OC)c2)O1 (centres undefined),·,·,·,16,·,·
CCOCCCN(C(=O)Cn1nnc2ccccc21)C(C(=O)NCc1ccco1)c1ccncc1 (centres undefined),-9%,16µM*,11%,-13,-6%,-25%
Cn1c(SCC(=O)N/N=C/c2cc([N+](=O)[O-])ccc2O)nnc1-c1ccccc1,-4%,1%,1%,-10,2%,21%
N=C1S/C(=C\c2ccco2)C(=O)N1c1ccc2c(c1)OCO2,12%,·,-22%,?,3%,-9%
O=C(Nc1nc(-c2ccccc2)cs1)c1ccc2c(=O)n3c(nc2c1)CCCCC3,16µM*,4%,-13%,-90*,5%,6%
CCCN1C(=O)CC[C@@H](S(=O)(=O)c2ccccc2)[C@@H]1c1ccco1,·,·,·,-24,·,·
Cc1ccc(Nc2cnn(C34CC5CC(CC(CC(=O)O)(C5)C3)C4)c(=O)c2Cl)cc1C,·,-1%,10%,?,0%,4%
O=C(NCCc1csc(-c2ccccc2)n1)c1ccc(Br)o1,-29%,6%,-7%,3,0%,0%
COc1ccc(S(=O)(=O)N2CCN(C(=O)CCNC(=O)c3ccccc3Cl)CC2)cc1,-14%,-27%,-16%,-98*,-8%,·
C1=C(c2ccccc2)CCN(c2nc3ccccc3n3cnnc23)C1,-12%,3.5µM*,25%,-2,1%,-14%
COC(=O)C1=C(C(=O)OC)SC2(S1)C(C(=O)OC)=C(C(=O)OC)Sc1c2ssc1=O,32µM*,·,?,-77*,?,·
COc1ccccc1/C=C/C=C1\Oc2c(ccc(O)c2CN2CCN(CCO)CC2)C1=O,0%,?,-1%,-93*,-3%,-18%
CC(=O)OCCCNc1cc(SCc2ccco2)c2nonc2c1[N+](=O)[O-],35µM*,7.1µM*,-13%,10,-7%,-15%
Cc1ccc(CSc2nnc(SCC(=O)N/N=C/c3c[nH]c4ccccc34)s2)cc1,6%,-4%,-24%,-73*,-1%,?
COc1ccccc1-c1cc(C(F)(F)F)nc(S(=O)(=O)CCCC(=O)NCc2ccc(F)cc2)n1,14µM*,?,-10%,-99*,-2%,2%
COc1cccc(C2=NO[C@@H]3C(=O)N(c4ccc5c(c4)OCCO5)C(=O)[C@H]23)c1OC,-30%,40µM*,0%,-17,1%,?
O=c1cc(O)c2sc(Nc3ccc(Cl)c(F)c3)nc2[nH]1,-5%,0%,-13%,-77*,-8%,-20%
SMILES,FMDV antiviral,Sm TGR block,RE007 growth inh,HCMV antiviral,Tb PYK inh,Giardia FBPA inh
CCOC(=O)c1c(/N=C/c2c(O)n(-c3ccc(F)cc3)c(=S)[nH]c2=O)sc2c1CCCC2,-9%,?,-10%,56,-10%,-2%
CCCOc1ccc(/C=N/NC(=S)Nc2ccccc2[N+](=O)[O-])c(O)c1,?,-2%,5%,-101*,1%,23%
Cc1ccc(NC(=O)COc2ccccc2C(N)=O)cc1S(=O)(=O)N1CCCCCC1,25µM*,-10%,7%,-91*,1%,·
Cc1cccc(NC(=O)C2CCCN(S(=O)(=O)c3ccc4c(c3)oc(=O)n4C)C2)c1C (centres undefined),-12%,-8%,·,14,0%,·
O=C(CSc1nnc(Cc2cccs2)n1Cc1ccco1)Nc1cc(Cl)cc(Cl)c1,-23%,35µM*,12%,35,3%,3%
CC1=C(C(=O)OCc2ccccc2)C(c2ccsc2)C(C#N)=C(N)O1 (centres undefined),-14%,-22%,-8%,-1,-9%,-3%
Cn1c(Cl)cnc1C1CC(=O)c2cc(Cl)ccc2O1 (centres undefined),20µM*,-22%,?,-96*,-1%,-7%
CCOC(=O)c1c(C)[nH]c(C)c1S(=O)(=O)NCC(=O)N(C)c1ccc(C)c(C)c1,25%,-1%,·,42,2%,·
CCCCn1c2ccccc2c2nnc(SCC(=O)Nc3ccc(NC(C)=O)cc3)nc21,0%,-1%,·,11,4%,·
O=C(C1CCN(S(=O)(=O)c2ccc3ccccc3c2)CC1)N1CCN(c2ncccn2)CC1,28µM*,-23%,16%,-32,2%,1%
C#CC[N+]1(CC#Cc2cccc3ccccc23)CCOCC1,-12%,28µM*,8%,-35,4%,4%
CCN(C(=O)CCS(=O)(=O)c1cccc2nonc12)c1ccc(C)c(C)c1,13%,40µM*,18%,-19,-8%,3%
COC(=O)N/N=C/c1cc(C)n(-c2ccccc2)c1C,55%,-18%,8%,35,1%,-6%
Cc1nc2ccccc2n1CCc1nc2c3ccccc3nc(SCC(=O)Nc3cccc(C(F)(F)F)c3)n2n1,0%,13%,·,-61*,0%,·
O=C1CCCCCN1Cc1nnc(SCc2nc3ccccc3s2)n1-c1ccccn1,94%,-3%,-12%,-107*,-10%,-16%
COCCn1nnnc1C(c1cc2cc(OC)c(OC)cc2[nH]c1=O)N1CCN(c2ccc(O)cc2)CC1 (centres undefined),-5%,11%,9%,13,?,?
C=CS(=O)(=O)c1c2cc(OC)ccc2nc2ccc(OC)cc12,28µM*,·,23%,?,?,·
CC(C)CCn1c(N2CCCC2)nc2c1c(=O)[nH]c(=O)n2C,-3%,0%,-6%,81,-2%,11%
O=C1NC2(CCCCC2)N=C1c1ccc(F)cc1,-15%,2%,10%,-74*,-4%,-11%
Cc1nnc(-c2ccc(N3CCOCC3)c([N+](=O)[O-])c2)o1,19%,-5%,0%,·,0%,·
